Screening results deposited in PubChem by National Center for Advancing Translational Sciences (NCATS).
Hits are enriched below; roughly 19% of the tested compounds scored in any of these assays.
IL-1B inflam inh – qHTS for Inhibitors of Inflammasome Signaling: IL-1-beta AlphaLISA Primary Screen. THP-1 LPS/ATP IL-1B secretion, AlphaLISA, 16 h; stronger effect = lower value. activity change, % at 57.5 µM. 360,000 tested, 4.7% active. AID 743279, 2014; in the data active = activity change below about -50%; inconclusive = mostly about -30% to -49%
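Secreted IL-1B measured by AlphaLISA bead assay after 16 h compound exposure of THP-1 cells; compounds (final up to 57.5 uM) added 1 h before LPS (250 ng/mL) and ATP (1.25 mM) stimulation; lower signal means less secretion.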
HT1080 IDH1KD tx – qHTS for induction of synthetic lethality in tumor cells producing 2HG: qHTS for the HT-1080-IDH1KD cell line; HT-1080 IDH1 knockdown viability, ATP luminescence, 48 h; Potency, µM (highest dose often 46.1 µM), without a hit: at the highest dose activity, negative = toxicity, actives largely listed as cytotoxic; 360,000 tested, 2% active;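 also: potency is read from the fitted curve at half-maximal effect; 0% = DMSO wells and -100% = cell-free medium wells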
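CellTiter-Glo luminescence after 48 h compound exposure at 37 degrees C of IDH1-knockdown HT-1080 cells in 5% FBS RPMI. %Activity scaled between DMSO wells and cell-free media wells, with curves fitted and assigned curve classes.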
HT1080-NT tox – qHTS for induction of synthetic lethality in tumor cells producing 2HG: qHTS for the HT-1080-NT fibrosarcoma cell line; HT-1080-NT fibrosarcoma viability, CellTiter-Glo ATP luminescence, 48 h; 360,000 tested, 1.6% active; Potency, µM (titrated, usually from 46.1 µM), for inactives: at the highest dose activity, negative = less viability, usual class: cytotoxic;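 also: NT is the 2HG producing partner of a matched IDH1 knockdown line; potency is read from the fitted curve at half-maximal effect; 0% = DMSO-treated cells and -100% = media-only wells without cells; nearly all actives have a fitted effect of over 55% in size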
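HT-1080-NT; 750 cells/well; 5% FBS RPMI; 48 h compound, 37 degrees C; CellTiter-Glo luminescence; curve fitting and curve-class assignment.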
TDP1 cell CPT – qHTS for Inhibitors of human tyrosyl-DNA phosphodiesterase 1 (TDP1): qHTS in cells in presence of CPT; chicken DT40 Tdp1-/-;hTDP1 cells + 20 nM CPT, ATP luminescence, 48 h; Potency, µM (series often up to 46.2 µM), inactives show at the highest dose activity change, negative = growth inhibition, hits mostly inhibitors; 420,000 tested, 12% active; AID 686979, 2013; also: potency is read from the fitted curve at half-maximal effect; nearly all actives have a fitted effect of over 55% in size
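Chicken DT40 Tdp1-/- cells stably complemented with human TDP1 were seeded at 400 cells/well in medium containing 20 nM camptothecin, exposed to pin-transferred compounds, and grown at 37 °C for at least 48 hr. Viability was read as ATP luminescence.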
DT40 TDP1 no CPT – qHTS for Inhibitors of human tyrosyl-DNA phosphodiesterase 1 (TDP1): qHTS in cells in absence of CPT; DT40 Tdp1-/- hTDP1 cells, no CPT, ATP luminescence, 48 h; Potency, µM (top dose mostly 46.2 µM), for inactives: at the highest dose activity change, negative = growth inhibition, most hits filed as inhibitors; 420,000 tested, 15% active; also: potency is read from the fitted curve at half-maximal effect; nearly all actives have a fitted effect of over 55% in size
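Luminescent ATP content (CellTiter-Glo) served as the growth readout. Knockout chicken DT40 cells expressing human TDP1 were exposed to compounds without camptothecin for a minimum 48 hr at 37 °C.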
An asterisk follows results filed as active; i = inactive; u = inconclusive; x = not tested or not shown; [ ] = another dose, or the depositor's remark. Unless noted, calls follow the shape of the dose curve; as a rule, active = well fitted curve in the direction sought with a large enough effect; inconclusive = small, poorly fitted or top-dose-only effect, or another doubt; inactive = no such curve, though single readings can be large; an effect the other way counts as inactive or inconclusive. Unless noted, % is scaled to controls: 0 for no effect and ±100 for the full control effect.

SMILES | IL-1B inflam inh | HT1080 IDH1KD tx | HT1080-NT tox | TDP1 cell CPT | DT40 TDP1 no CPT
COc1ccc(C(C(=O)NCC2CCCO2)N(C(=O)CNC(=O)c2cccs2)c2ccccc2C)cc1OC (stereo not drawn) | -6.6 | 2.4% | -18.2% | 5.4% | 6.7%
O=C(c1ccccc1)N1CCc2ccccc21 | -10.3 | 8.5% | 5.2% | 0.0% | -14.0%
CN(C)S(=O)(=O)N1CCN(CC(=O)Nc2ccc(Br)cc2)CC1 | 49.6 | -0.3% | 6.5% | -13.0% | -2.8%
COc1cc(OC)cc(C(=O)NC2CCSc3ccccc32)c1 (stereo not drawn) | -4.7 | -7.5% | -1.4% | u | 23.1µM*
O=C(CN1C(=O)NC2(CCCCCC2)C1=O)Nc1ccc(OC(F)(F)F)cc1 | -22.3 | u | -23.4% | 14.6µM* | 9.2µM*
CCOC(=O)c1cc(C(=O)c2cccs2)n2ccc(C(C)=O)cc12 | -5.3 | 0.7% | 1.2% | u | 23.1µM*
COc1ccc([C@H]2N[C@]3(CCCN(CC4CCCCC4)C3=O)[C@H]3C(=O)N(Cc4ccccc4)C(=O)[C@@H]23)cc1 | -7.0 | 0.7% | -2.7% | u | 20.6µM*
Cc1ccc2nc(-c3ccccn3)cc(C(=O)N3CCN(c4ncccn4)CC3)c2c1 | 1.0 | -14.1%[9.24 µM] | -5.9% | 20.6µM* | 13µM*
Cc1sc(N/N=C/c2cccs2)nc1-c1ccccc1 | 0.0 | -9.0% | -7.6% | u | 18.4µM*
CC1=NOC(=O)/C1=C/c1ccc(N(C)C)cc1 | -6.4 | -10.3% | 1.3% | 2.7% | -11.5%
CC/C=C/C(=O)N1CC2(CC(c3cccc(NC(=O)CCCCC)c3)=NO2)C[C@H]1C(N)=O (stereo partly drawn) | -7.3 | 2.1% | 0.3% | 6.2% | -0.3%
Cc1cc(OC(=O)c2cc(Cl)ccc2Cl)c([N+](=O)[O-])c(=O)[nH]1 | 9.9 | 1.4% | -1.1% | 4.9% | 8.7%
COc1ccc(-c2ccc(F)cc2)cc1[C@H]1[C@H]2C=CC[C@@H](C)[C@@H]2C(=O)N1Cc1ccccc1 | -5.0 | u | u | u | u
Cc1ccc(S(=O)(=O)NCc2cccnc2)cc1 | 13.0 | 17.4% | 5.7% | -5.6% | -1.5%
CCCCOc1ccc(OCCNC(=O)C2CCCN2C(=O)Nc2ccccc2)cc1 (stereo not drawn) | -6.2 | 1.0% | -2.2% | u | u
Nc1nonc1-n1nnc(C(=O)N/N=C/c2cccnc2)c1CSc1ccc(Cl)cc1 | 1.2 | -23.7% | -1.4% | 23.1µM* | u
CCN(Cc1ccccc1)c1cc2c(c3c1ccn3C)C1CCC2C1 (stereo not drawn) | -6.0 | -5.9% | 0.2% | 23.1µM* | 23.1µM*
NS(=O)(=O)c1cccc(NC(=O)CCC(=O)c2cccs2)c1 | 42.4 | 14.8% | 11.9% | -20.5% | -9.9%
CC1(Cc2cc(Cl)ccc2C(F)(F)F)C(=O)Nc2cc(-c3ccccc3Cl)ccc21 (stereo not drawn) | -9.0 | 0.1% | 1.0% | -5.6% | -24.0%
C[C@H](CO)N1C[C@H](C)[C@@H](CN(C)Cc2ccncc2)Oc2c(NC(=O)CCCCCC(=O)Nc3ccccc3N)cccc2C1=O | 0.9 | 5.8% | 3.1% | u | 23.1µM*
CCN(CC)C(=O)C(=O)c1cccn1-c1cccc(OC)c1C#N | -2.4 | 16.6% | 16.6% | 2.3% | 3.0%
CCOC(=O)c1cc(OCC)c2c(ccc3ccccc32)n1 | 18.2 | -2.9% | 4.4% | -25.9% | u
CCCCCCCn1ccc(O)c(CC(=O)OC)c1=O | -14.5 | -0.1% | 1.7% | -5.8% | -4.7%
CC(Oc1ccc([N+](=O)[O-])cc1)C(=O)NCCCN1CCOCC1 (stereo not drawn) | i | -1.1% | -4.8% | 2.5% | -14.7%
O=C(CSc1nnc(NC(=O)c2ccccc2F)s1)NCC1CCCO1 (stereo not drawn) | -0.6 | -0.5% | 0.0% | -7.4% | -4.4%
SMILES | IL-1B inflam inh | HT1080 IDH1KD tx | HT1080-NT tox | TDP1 cell CPT | DT40 TDP1 no CPT
CCC(=O)N(CCCN(C)C)c1nc(-c2cc(OC)ccc2OC)cs1 | u | -13.4% | -15.2% | -18.4% | -7.9%
COc1cc(C(=O)NNC(=O)c2cc(S(=O)(=O)N(C)C)ccc2N2CCCC2)cc(OC)c1OC | u | -1.7% | -5.2%[9.24 µM] | -16.6% | 18.7%
Cc1ccc(NC(=S)NCc2ccc(F)cc2)cc1 | -4.4 | -2.3% | -3.5% | u | 25.9µM*
c1cncc(CNc2nc(-c3cccnc3)nc3ccccc23)c1 | -5.2 | -11.8% | 1.0% | u | 0.4%
O=C(O)c1sccc1S(=O)(=O)N1CCOCC1 | 20.5 | 0.0% | 12.7% | 5.0% | 1.7%
COc1cc(OC)c(NC(=O)CCc2c(C)nc3ncnn3c2C)cc1Cl | x | x | x | 14.5% | -0.2%
COc1ccc(OC)c(N=Nc2c(O)c3ccccc3[nH]c2=O)c1 | 11.4 | u | -28.9% | 14.6µM* | 18.4µM*
COc1ccc(-c2csc3nc(-c4ccccc4OC)oc(=O)c23)cc1 | x | u | u | 20.6µM* | 23.1µM*
CCN(CC)S(=O)(=O)c1cc(NC(=O)C(C)N(C)CC(=O)Nc2c(C)cccc2C)ccc1C (stereo not drawn) | -3.3 | -3.7% | -1.6% | 25.9µM* | 18.4µM*
COCCn1c(C)cc(C(=O)COC(=O)c2ccc3ncsc3c2)c1C | -11.6 | -29.3% | 2.3% | 13µM* | 14.6µM*
CSc1cccc(CN2CCC(CO)(Cc3cccc(C(F)(F)F)c3)CC2)c1 | -96.1* | 16.4µM* | 20.6µM* | u | 16.4µM*
O=C(c1ccccc1)N1CCN(C(=O)c2ccccc2)c2ccccc21 | -10.9 | u | -18.9% | 8.2µM* | u
Nc1ncnc2nc(Cl)[nH]c12 | x | x | x | 0.5% | -0.4%
Cc1[nH]c2ccccc2c1C(=O)C(C)Sc1nc2ccccc2c(=O)n1Cc1cccnc1 (stereo not drawn) | x | x | x | 7.94µM* | 11.2µM*
O=C(C[C@H]1C(=O)N(Cc2cccnc2)C[C@@H]1Cc1ccccc1)Nc1ccc(Br)cc1 | u | u | u | u | 14.6µM*
COc1cc2c(cc1OC)CN(c1nc(CN3CCCC3)nc3sc(C)c(C)c13)CC2 | -66.6* | u | 14.6µM* | -22.5% | u
